# GRIN3A LBD mod: NR3A (human) ligand-binding domain modulation | NR3A LBD differential scanning fluorimetry, Tm shift; 0% = protein alone, 100% = glycine-bound protein | Tm shift relative to glycine control, % at 25 µM | actives 2.5% (n = 340,000) | AID 1259313;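 active = melting temperature shift of at least 10% of the positive control shift, at one fixed dose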
# SKKanGAS inh: blocks kanamycin growth of S. pyogenes SKKanGAS strain; BacTiter-Glo, 6 h; actives 1.3% (n = 300,000); inhibition, % at 7.5 µM;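 active = mean replicate score, as percent of positive control median, at least 50; inconclusive = mean below 50 but one replicate at or above 50; inactive = mean and every replicate below 50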;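 also: strain carries kanamycin resistance gene driven by streptokinase promoter and grows in 40 µg/ml kanamycin; loss of luminescence reflects streptokinase promoter inhibition or plain growth inhibition; 0% = median of DMSO wells and 100% = positive control at its reference dose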
# Mdm2 MdmX PPI: disrupts the human Mdm2-MdmX interaction; O15151+Q00987; SaOS-2 split-luciferase Mdm2/MdmX complementation, luminescence; inhibition, % at 8 µM; actives 3% (n = 330,000); AID 485346;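 active = inhibition of at least 50% at 8 µM in the primary screen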
# Target sequence (O15151 whole entry, looked up): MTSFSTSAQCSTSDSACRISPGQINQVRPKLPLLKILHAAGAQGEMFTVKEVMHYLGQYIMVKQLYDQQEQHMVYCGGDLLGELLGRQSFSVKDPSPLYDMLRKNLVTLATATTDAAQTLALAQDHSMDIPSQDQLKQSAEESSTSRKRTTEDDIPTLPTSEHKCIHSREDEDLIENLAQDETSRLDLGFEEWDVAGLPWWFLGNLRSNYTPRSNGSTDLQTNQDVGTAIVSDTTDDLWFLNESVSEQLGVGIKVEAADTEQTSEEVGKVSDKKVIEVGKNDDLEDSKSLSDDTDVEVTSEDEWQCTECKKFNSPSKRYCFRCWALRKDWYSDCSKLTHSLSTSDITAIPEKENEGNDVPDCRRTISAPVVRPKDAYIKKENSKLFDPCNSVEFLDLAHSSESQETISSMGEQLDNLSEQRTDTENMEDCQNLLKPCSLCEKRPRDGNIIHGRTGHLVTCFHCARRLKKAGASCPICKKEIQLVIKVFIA
# Target sequence (Q00987 whole entry, looked up): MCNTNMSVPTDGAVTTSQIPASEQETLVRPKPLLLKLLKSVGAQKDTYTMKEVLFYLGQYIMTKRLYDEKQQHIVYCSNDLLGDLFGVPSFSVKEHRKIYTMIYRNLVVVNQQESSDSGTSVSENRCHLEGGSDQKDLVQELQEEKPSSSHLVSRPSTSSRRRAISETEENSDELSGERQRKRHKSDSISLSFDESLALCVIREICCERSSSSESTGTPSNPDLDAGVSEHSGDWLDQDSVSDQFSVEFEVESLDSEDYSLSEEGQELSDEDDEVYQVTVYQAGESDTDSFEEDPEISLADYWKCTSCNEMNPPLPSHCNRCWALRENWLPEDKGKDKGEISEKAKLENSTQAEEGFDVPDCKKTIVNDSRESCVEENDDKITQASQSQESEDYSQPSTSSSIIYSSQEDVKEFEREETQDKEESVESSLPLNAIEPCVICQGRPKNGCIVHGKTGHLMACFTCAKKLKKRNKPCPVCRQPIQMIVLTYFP
# CSC inhib: blocks cancer stem cells; cancer stem cell-like cells viability, luminescence; inhibition, % at 7.5 µM; actives 1.1% (n = 300,000); AID 2717; in the data active = inhibition above about 75%; inconclusive = no clear call, values can overlap the other calls; tested in HMLE shEcad cells
# Beta cell apopt: beta cell apoptosis inhibition; INS-1E cytokine-induced death, ATP luminescence, 48 h; percent of positive-control rescue, neutral wells zero; protection from apoptosis, % (test concentration not listed); actives 0.8% (n = 300,000); AID 435005;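 active = Every replicate reaches about 75%, or at least half do and their mean reaches it too, limit read from the data; inconclusive = At least half of replicates reach the limit but their mean does not; inactive = Under half of replicates reach the limit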;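 also: 0% = cytokine-treated negative control wells and 100% = positive control rescue; higher means more ATP so stronger rescue from cytokine killing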
# MPTP inh: permeability transition pore inhibition; actives 1.4% (n = 360,000); isolated mouse mitochondria, Ca2+ swelling absorbance, 30 min; AID 602449; inhibition, % at 10 µM;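 active = inhibition of 50% or more, scaled per plate between neutral and stimulator controls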;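 also: 0% = DMSO wells given calcium and 100% = 1 mM EGTA wells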
# Mdm2-MdmX conf: human Mdm2/MdmX binding inhibition, confirmed. inhibition, % at 8 µM. luminescent assay. AID 489028. actives 55% (n = 10,000). shares compounds with Mdm2 MdmX PPI; in the data active = inhibition above about 40%
# FLuc counter: full-length luciferase inhibition in Mdm2/MdmX counter-screen; inhibition, % at 8 µM; actives 77% (n = 6,200); SaOS-2 full-length luciferase counterscreen, luminescence; shares compounds with Mdm2 MdmX PPI;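 active = mean inhibition at 8 µM reaching about 37%, which flags the compound as non-specific, limit read from the data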;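 also: p53-null SaOS-2 cells with luciferase driven by a doxycycline-inducible promoter; compound on cells about two nights before reading with doxycycline added after day one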
# Starred values were filed as active, the others as inactive; ? = inconclusive; . = no result shown. The list is not random: actives were taken first. Their share in the collection is about 6.9%.
SMILES,GRIN3A LBD mod,SKKanGAS inh,Mdm2 MdmX PPI,CSC inhib,Beta cell apopt,MPTP inh,Mdm2-MdmX conf,FLuc counter
C[C@H]1CCC[C@]2(C)C[C@H]3OC(=O)C(CN4CCCCCC4)[C@H]3C=C12 (some centres undefined),1,-1,73*,16,-64,-1,48*,14
NNC(=O)C(=O)Nc1ccc(Cl)c(Cl)c1,3,2,20,2,-4,1,.,.
Cc1nnsc1-c1nc2ccccc2n1C(CCc1ccccc1)c1nc2ccccc2[nH]1 (centres undefined),.,.,.,.,.,2,.,.
COc1ccc(COc2ccsc2C(=O)Nc2ccc(Cl)c(Cl)c2)cc1,6,0,76*,17,-5,3,7,.
NC1(C#Cc2ccc3oc(=O)c(-n4cc(-c5ccsc5)nn4)cc3c2)CCCCC1,-2,.,94*,14,-2,6,15,.
CC(=O)Nc1ccc(NC2=C(Cl)C(=O)c3ccccc3C2=O)cc1,-1,28,100*,.,.,.,100*,52*
O=C(CN1CCCCC1)Nc1cccc(Cl)c1,0,-7,-9,-9,-2,-1,.,.
N=c1c2c(ncn1CCCO)Oc1c(ccc3ccccc13)C2c1ccccc1 (centres undefined),2,0,62*,50,19,-3,31,.
COc1ccc(N(C(=O)Cc2cccs2)C(C(=O)NC2CCCC2)c2ccncc2)cc1OC (centres undefined),-3,-1,17,-7,-1,1,.,.
Cc1nc(NC(=O)/C=C/c2ccccc2)n[nH]1,-1,0,56*,45,-37,0,40*,33
COc1ccccc1N1CCN(C(=O)C2CCN(C(=O)c3ccc(C(C)(C)C)cc3)CC2)CC1,4,0,17,-22,-2,0,.,.
COc1ccccc1N1CCN(C(=O)c2sc3nc(C)nc(N4CCN(c5ccccn5)CC4)c3c2C)CC1,-4,27,76*,14,-3,1,71*,38*
O=C(N/N=C/c1ccc2c(c1)OCO2)c1ccc2c(c1)OCCO2,3,0,-51,62,6,-1,.,.
CCc1cc2c(N=Nc3c(O)[nH]c4ccccc34)ncnc2s1,1,-9,2,.,2,1,.,.
COc1cc(Cl)ccc1OCc1cc(C(=O)N2C[C@@H]3CCC[C@H]2C3)no1,0,-5,-94,6,-1,1,.,.
C=CCNC(=S)NNC(=O)c1ccc(OCCC)cc1,-1,1,1,-17,-1,0,.,.
COc1ccc(C2NC(=O)N(C)C3=C2C(=O)CC(C)(C)C3)cc1OC (centres undefined),-2,-2,-4,2,-1,2,.,.
CCOc1ccc(-c2nn(-c3ccccc3)cc2/C=C2\SC(N)=NC2=O)cc1C,-3,10,67*,33,10,0,22,.
CN(CC(=O)Nc1ccc2c(c1)OCO2)CC(=O)Nc1ccc(F)c(F)c1F,3,.,-12,-15,3,0,.,.
COc1ccccc1/C=C/CN1CCC(n2nccc2NC(=O)C2CC2)CC1,0,-1,16,-1,1,1,.,.
S=C1NC[C@H](CC2CCCCC2)N1CCc1cccc2ccccc12,-8,17,1,21,-2,2,.,.
Cc1nn(-c2nc3ccccc3s2)c(C)c1Oc1ccccc1O,4,41,77*,?,-5,4,66*,87*
O=C(N/N=C\c1c(O)ccc2ccccc12)c1ccc(Cn2cccn2)o1,-8,108*,75*,30,79*,2,74*,25
Cc1cc(NC(=O)CSc2nc(C(C)C)nc3ccccc23)no1,1,6,39,39,-6,-2,.,.
Cc1cccc(OCCCC(=O)NNC(=O)c2ccccn2)c1,1,.,64*,.,6,-2,52*,41*
SMILES,GRIN3A LBD mod,SKKanGAS inh,Mdm2 MdmX PPI,CSC inhib,Beta cell apopt,MPTP inh,Mdm2-MdmX conf,FLuc counter
Cn1c2ccccc2c(=O)c2ccc(NCc3ccc4c(c3)OCO4)cc21,-3,.,.,.,.,0,.,.
COc1ccc(CCN2C(=O)/C(=C\c3ccco3)SC2=S)cc1OC,-5,4,75*,.,.,0,47*,79*
CC(C)CCN1C(=O)c2ccc(C(=O)OCC(=O)N(CC(C)C)C3CCS(=O)(=O)C3)cc2C1=O (centres undefined),-2,.,-6,-34,3,-1,.,.
CCOc1ccccc1NC(=O)NNS(=O)(=O)c1cc(C)ccc1C,0,-5,21,-5,-6,2,.,.
CCn1c(=S)[nH]c2cc(S(=O)(=O)N3CCCCC3)ccc21,0,2,82*,1,-39,0,49*,84*
CN(C)c1ccc(S(=O)(=O)N(C)C)cc1NC(=O)Cc1cccc2ccccc12,3,0,-7,7,5,0,.,.
Cc1cccc(/C=C/C(=O)c2ccc(NC3=NCCCS3)cc2)c1,-1,.,86*,43,9,16,58*,57*
O=C(NCCN1CCOCC1)C1(C(F)(F)F)C/C(=C\Cc2ccccc2)CCCO1 (centres undefined),-4,7,-6,-3,-10,0,.,.
Cc1ccc(-c2ccc(/C=C3\C(=O)ON=C3c3ccccc3)o2)c([N+](=O)[O-])c1,-1,5,82*,5,92*,-4,1,.
O=C(c1ccc(S(=O)(=O)c2ccccc2Cl)c([N+](=O)[O-])c1)N1CCN(Cc2ccccc2)CC1,-5,-4,84*,12,0,24,75*,30
Cc1cc(NC(=O)C(C)Sc2nc(-c3cccs3)nc3ccccc23)no1 (centres undefined),3,.,84*,.,.,0,52*,68*
NS(=O)(=O)c1ccc(NNC(=O)c2ccccc2C(=O)O)cc1,2,-4,-22,-8,-3,1,.,.
CCCCCCN(C(=O)CCCCCN1C(=O)NC(c2cccc([N+](=O)[O-])c2)C(C(=O)OCc2ccccc2)=C1C)C(C(=O)NCCCC)c1ccc(OCC(=O)OC)c(C(=O)OC)c1 (centres undefined),.,28,85*,-43,0,.,-14,.
c1ccc(CNc2nc(-c3ccccn3)nc3ccccc23)cc1,-2,93*,78*,50,106*,0,78*,23
CN(C)c1ccc(/C=N/NC(=O)c2cc(-c3ccc4c(c3)OCO4)n[nH]2)cc1,12*,13,52*,66,.,5,54*,65*
CN(Cc1nccn1C)C(=O)C1CCC(=O)N(Cc2cccc(C(F)(F)F)c2)C1 (centres undefined),0,-8,25,-2,-4,1,.,.
CC(C)(C)C(=O)O/N=C(\N)c1c(Cl)cccc1Cl,0,2,54*,9,-1,0,-6,.
CC1Cc2ccccc2N1C(=O)c1cccnc1 (centres undefined),0,-3,2,5,1,-1,.,.

# From PubChem
